High-throughput results: PubChem, National Center for Advancing Translational Sciences (NCATS)
Pol III holo inh: blocks replication by bacterial DNA polymerase III holoenzyme | reconstituted DNA polymerase III holoenzyme replication, biochemical | AID 603 | 0.25% of 71,000 active | Potency, µM (series often up to 57.1 µM), for the others: at the top dose activity change, negative = inhibition; further: potency means the concentration at half of the fitted maximal effect; on the % scale 0 is the no-effect control and ±100 the full control effect
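Reconstituted *E. coli* holoenzyme (0.35 nM Pol III, 1 nM beta, 154 nM SSB, 2 nM primase) was preincubated with compound for 15 min at RT. Synthesis on 1.4 nM ssM13Gori ran 35 min, then was stopped with PicoGreen/EDTA and read as dsDNA fluorescence.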
BRCT PPI red: inhibitors of human BRCA1 BRCT-phosphoprotein interaction (red fluorophore); P38398; BRCT-phosphopeptide binding, red fluorescence polarization; Potency, µM (series often up to 76.9 µM), inactives show at the highest dose activity change, negative = inhibition, most hits filed as inhibitors; 0.03% of 75,000 active; AID 892; further: on the % scale 0 is the no-effect control and ±100 the full control effect
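Fluorescence polarization: 100 nM His-tagged BRCA1 BRCT with 100 nM TAMRA-labelled phospho-BACH1 decapeptide, phosphate buffer pH 7.3 with 150 mM NaCl, DTT, 0.01% Tween 20; 12 min RT. Binding inhibition seen as FP decrease.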
BRCT PPI green: BRCA1 BRCT-phosphoprotein interaction inhibition. P38398. AID 875. 0.05% of 75,000 active. BRCA1 BRCT-phosphopeptide binding, green fluorescence polarization. Potency, µM (top dose mostly 76.9 µM), for the others: at the highest dose activity change, negative = inhibition, most hits filed as inhibitors;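 further: potency means the concentration at half of the fitted maximal effect; plate controls were peptide without protein for full effect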
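Fluorescence polarization: His-tagged BRCT (~35 kDa BRCA1 C-terminus, 250 nM) bound to 100 nM fluorescein-labeled phosphorylated 10-aa BACH1 peptide, pH 7.3 phosphate buffer with DTT and Tween 20. Compounds incubated 12 min at room temperature; inhibition read as lowered polarization.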
YjeE inh: YjeE (TsaE) inhibition, E. coli. P0AF67. purified YjeE enzyme, qHTS inhibition assay. Potency, µM. 0.05% of 71,000 active
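Purified YjeE (10 uM) with BODIPY Texas Red-labeled ADP probe (2 uM); compounds pin-transferred, 15 min at room temperature. Binding inhibition read as decreased fluorescence polarization; ADP titration as control.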
Hsp90 Hop PPI: changes Hsp90-Hop TPR2A binding signal, up or down. 0.44% of 71,000 active. Potency, µM (series often up to 57 µM), for inactives: at the top dose activity change, negative = inhibition. AlphaScreen TPR2A-His6 binding biotin-Hsp90 C-terminal peptide; active means well fitted curve in either direction with a large enough effect; inconclusive means small, poorly fitted or top-dose-only effect, or another doubt; further: potency means the concentration at half of the fitted maximal effect; on the % scale 0 is the no-effect control and ±100 the full control effect
Tau fil binding: binds recombinant human tau filaments; P10636; recombinant tau filaments, thioflavin S fluorescence, 15 h; filaments grown with octadecylsulfate alongside compound; Potency, µM (titrated, usually from 57.1 µM), for the others: top-dose activity change, negative = inhibition; 2% of 71,000 active; AID 596;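 further: potency means the concentration at half of the fitted maximal effect; on the % scale 0 is the no-effect control and ±100 the full control effect; actives lower thioflavin S fluorescence by blocking filaments or displacing dye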
Target sequence (P10636 whole entry, looked up): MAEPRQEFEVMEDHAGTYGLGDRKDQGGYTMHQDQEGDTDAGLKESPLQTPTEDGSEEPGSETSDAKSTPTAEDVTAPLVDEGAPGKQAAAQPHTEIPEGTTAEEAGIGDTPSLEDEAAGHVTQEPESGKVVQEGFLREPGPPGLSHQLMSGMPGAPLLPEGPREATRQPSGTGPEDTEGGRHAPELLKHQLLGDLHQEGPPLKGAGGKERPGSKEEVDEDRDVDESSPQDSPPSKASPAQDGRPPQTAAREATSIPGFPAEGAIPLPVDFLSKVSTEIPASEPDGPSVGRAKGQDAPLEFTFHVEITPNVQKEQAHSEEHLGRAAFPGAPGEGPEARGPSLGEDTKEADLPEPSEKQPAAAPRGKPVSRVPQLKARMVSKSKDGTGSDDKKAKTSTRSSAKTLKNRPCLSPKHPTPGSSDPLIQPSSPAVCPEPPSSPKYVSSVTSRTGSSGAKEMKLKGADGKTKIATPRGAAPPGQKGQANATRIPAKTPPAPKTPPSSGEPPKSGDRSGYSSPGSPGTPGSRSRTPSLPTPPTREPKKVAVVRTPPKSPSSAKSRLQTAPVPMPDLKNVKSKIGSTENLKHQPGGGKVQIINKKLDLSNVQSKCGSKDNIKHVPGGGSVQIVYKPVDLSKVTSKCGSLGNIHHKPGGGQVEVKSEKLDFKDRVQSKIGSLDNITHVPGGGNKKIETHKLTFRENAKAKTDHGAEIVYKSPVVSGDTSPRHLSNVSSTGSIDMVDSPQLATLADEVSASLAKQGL
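Recombinant tau protein (human, 1 uM final) plus 30 uM ODS in HEPES pH 7.4 with NaCl, DTT and thioflavine S. Compound present from the start; fluorescence at 510 nm after 15 h, 37 C.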
The depositor's hits bear a star; i = inactive; u = inconclusive; x = no result shown; ! = not confirmed by another sample; [ ] = another dose, or the depositor's remark. Only some compounds are listed: those with a hit (about 2.3% of all), similar ones and a draw of the others. Unless noted, the call rests on the fitted dose curve; in most records, active means well fitted curve in the direction sought with a large enough effect; inconclusive means small, poorly fitted or top-dose-only effect, or another doubt; inactive means no such curve, though single readings can be large; an effect the other way counts as inactive or inconclusive.

SMILES	Pol III holo inh	BRCT PPI red	BRCT PPI green	YjeE inh	Hsp90 Hop PPI	Tau fil binding
Cc1cccc(NC(=O)Nc2ccc(C#N)cc2)n1	25.1µM*	-1.3%	-4.1%	i	-1.9%	118.2%
C[C@@]1(C(NC(=O)Cc2ccc(C(F)(F)F)cc2)c2ccc(-c3ccccc3)cc2)C[C@H]1C1CCCCC1 (stereo partly drawn)	-2.9%	0.7%	-1.3%	i	-1.2%	-3.5%
COc1ccc(CCNC(=O)CC2Nc3ccccc3NC2=O)cc1OC (stereo not drawn)	-3.0%	0.1%	-2.5%	i	-3.7%	-9.2%
COC(=O)c1ccccc1NC(=O)c1ccc2c(c1)C(=O)N(Cc1ccco1)C2=O	0.6%	0.0%	0.2%	i	-3.4%	61.1%
c1ccc2c(N3CCNCC3)nc(-c3ccc4c(c3)OCO4)nc2c1	-5.8%	2.9%	-0.5%	i	-4.6%	2.7%
CC(=O)OC1C[C@]2(C)[C@@H](CC(O)C3[C@]4(C)CCC(O)C(C)[C@@H]4CC[C@]32C)/C1=C(/CCC=C(C)C)C(=O)O (stereo partly drawn)	x	-0.3%	-0.2%[3.08 µM]	x	x	x
COc1ccccc1C(=O)Nc1ccc(N2CCN(S(C)(=O)=O)CC2)cc1	-11.8%	0.4%	-0.9%	i	-1.5%	-0.2%
COCCn1c(=N)c(C(=O)NCCc2ccccc2)cc2c(=O)n3cccc(C)c3nc21	-3.2%	-2.2%	4.4%	i	-1.3%	3.16µM*
CCCn1cnc2c(c1=O)c1nc3ccccc3nc1n2Cc1ccccc1OC	-0.1%	-0.5%	0.0%	i	0.2%	-18.3%
Cn1cc(-c2nc3cnc(Oc4ccccc4)nc3n(CCC#N)c2=O)c2ccccc21	-5.9%	-0.3%	-7.2%	i	u	89.0%
O=C(Nc1ccc2c(c1)nc1n2CCN(C2CCCCC2)C1)c1ccco1	-8.0%	0.0%	-3.0%	i	-7.9%	25.1µM*
CN1C=CC=C/C1=C1\SC(=S)N(C2CCCCC2)C1=O	-4.7%[11.4 µM]	-0.1%	-0.8%	i	u	3.98µM*
CC1=CC(C#N)(C#N)C(C#N)(C#N)C(c2ccccc2)N1 (stereo not drawn)	-4.8%	-17.4%	-6.1%	50.1µM*	3.16µM*	182.7%
CCC(=O)OCC(=O)[C@@]1(OC(=O)CC)[C@H](C)C[C@@H]2[C@@H]3[C@H]([C@@H](O)C[C@@]21C)[C@]1(C)C=CC(=O)C=C1C[C@@H]3Cl	2.2%[25.6 µM]	0.7%[34.4 µM]	-0.7%[34.4 µM]	i	-6.6%[26 µM]	4.3%[25.6 µM]
CN(C)c1ccc(C(=C2C=CC(=[N+](C)C)C=C2)c2ccccc2)cc1	-8.6%[11.4 µM]	0.6%[15.4 µM]	0.2%[15.4 µM]	i	u	0.2µM*!
NC=O	-3.0%	-0.7%	-1.6%	i	-3.0%	6.9%
COc1ccccc1N1CCN(S(=O)(=O)c2ccc3c4c(cccc24)C(=O)N3C)CC1	4.8%	-0.7%	-1.4%	i	3.9%	25.1µM*
O=C(Nc1ccccc1)c1ccc2nc(-c3ccco3)c(-c3ccco3)nc2c1	-10.0%	-0.4%	-2.5%	i	-28.8%	0.631µM*
CN(C)c1nc(-c2ccoc2)nc2ccccc12	-3.3%	-3.5%	-3.6%	i	-11.4%	15.8µM*
Oc1ccc(-c2nc3ncccn3c2Nc2ccc3c(c2)OCO3)cc1	-0.5%	-1.6%	-3.3%	i	-29.6%	-26.1%
CCN(CC)c1ccc(NC(=O)c2ccc(Br)o2)cc1	2.6%[11.4 µM]	0.3%	-1.7%	i	-29.0%[11 µM]	3.16µM*
Cc1cccc(NC(=O)Nc2cccc(C#N)c2)n1	-2.2%	0.6%	-0.6%	i	-0.7%	44.8%
O=C(Nc1ccc(-n2nncc2-c2ccco2)cc1)c1cc2ccccc2oc1=O	12.6µM*	1.5%	-1.2%	i	0.7%	-21.1%
O=C(Nc1ccc2nc(-c3ccco3)[nH]c2c1)c1cccs1	-3.7%	-1.1%	2.5%	i	-19.5%	20µM*
Cc1cc(C)c(/C=C2/C(=O)Nc3ccccc32)[nH]1	-5.5%	-4.5%	u	i	u	1µM*
COCC(=O)N1CCC2(CCCN(c3ccncc3)C2)CC1	1.1%	-3.1%	-1.7%	i	0.3%	3.3%
CCCCNC(=O)c1ccc(Cc2nc3ccccc3[nH]2)cc1	x	0.5%	-0.3%	x	x	x
